{
  "source": "PubChem BioAssay (NCI)",
  "assay": "NCI Yeast Anticancer Drug Screen. Data for the sgs1 mgt1 strain (AID 161);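 also: 0% = growth of cultures given vehicle only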",
  "details": "S. cerevisiae sgs1 mgt1 strain, stronger effect = higher value",
  "procedure": "Growth inhibition of yeast strains with defined genetic alterations is measured as a screen for potential anti-cancer activity. Selected strains with alterations in DNA damage repair or cell cycle control were exposed to compounds and growth inhibition was measured relative to vehicle treated controls. The strain used in this assay is sgs1 mgt1",
  "key": {"[1]": {"details": "at 5.0 µM (retest, dose inferred, filed as 0.5)"}, "[2]": {"details": "at 50.0 µM (retest, dose inferred, filed as 5.0)"}},
  "note": "About 79,000 compounds went through this panel and 15% of them were active in at least one assay; those are over-represented in the sample as a whole. Calls of active or inactive are those of the source. Rule as the data show it: active = growth inhibition above about 70%; inactive = the rest.",
  "data": [
    {"smiles": "CCCCCN(CCCCC)CCCNc1ccc(C)c2sc3ccccc3c(=O)c12", "values": [
      {"measurement": "growth inhibition", "setting": "[1]", "result": "99% (active)"},
      {"measurement": "growth inhibition", "setting": "[2]", "result": "98% (active)"},
      {"measurement": "growth inhibition", "setting": "at 50.0 µM", "result": "99% (active)"}
    ]},
    {"smiles": "Clc1ccc(COC(CN2CCOCC2)c2ccccc2)c(Cl)c1", "note": "(configuration not stated)", "values": [
      {"measurement": "growth inhibition", "setting": "[1]", "result": "19% (inactive)"},
      {"measurement": "growth inhibition", "setting": "[2]", "result": "98% (active)"},
      {"measurement": "growth inhibition", "setting": "at 50.0 µM", "result": "96% (active)"}
    ]},
    {"smiles": "O=[N+]([O-])c1ccc(/C=C/[n+]2ccc3ccccc3c2)o1", "values": [
      {"measurement": "growth inhibition", "setting": "[1]", "result": "40% (inactive)"},
      {"measurement": "growth inhibition", "setting": "[2]", "result": "98% (active)"},
      {"measurement": "growth inhibition", "setting": "at 50.0 µM", "result": "98.9% (active)"}
    ]},
    {"smiles": "CCC(CC)N(CCNc1cc(OC)cc2cccnc12)CC(C)C", "values": [
      {"measurement": "growth inhibition", "setting": "[1]", "result": "4% (inactive)"},
      {"measurement": "growth inhibition", "setting": "[2]", "result": "12% (inactive)"},
      {"measurement": "growth inhibition", "setting": "at 50.0 µM", "result": "53.6% (inactive)"}
    ]},
    {"smiles": "OCC1(c2ccccc2)OC1c1ccccc1", "note": "(configuration not stated)", "values": [
      {"measurement": "growth inhibition", "setting": "[1]", "result": "-65% (inactive)"},
      {"measurement": "growth inhibition", "setting": "[2]", "result": "16% (inactive)"},
      {"measurement": "growth inhibition", "setting": "at 50.0 µM", "result": "37.6% (inactive)"}
    ]},
    {"smiles": "COc1ccc2ccccc2c1/C=C/C(=O)c1ccccc1", "values": [
      {"measurement": "growth inhibition", "setting": "[1]", "result": "11% (inactive)"},
      {"measurement": "growth inhibition", "setting": "[2]", "result": "47% (inactive)"},
      {"measurement": "growth inhibition", "setting": "at 50.0 µM", "result": "42.4% (inactive)"}
    ]},
    {"smiles": "COc1ccc2ccc(/C=C/[N+](=O)[O-])cc2c1OC", "values": [
      {"measurement": "growth inhibition", "setting": "[1]", "result": "53% (inactive)"},
      {"measurement": "growth inhibition", "setting": "[2]", "result": "99% (active)"},
      {"measurement": "growth inhibition", "setting": "at 50.0 µM", "result": "34.8% (inactive)"}
    ]},
    {"smiles": "Nc1ncnc2c1ncn2C1OCC(O)C1O", "note": "(configuration not stated)", "values": [
      {"measurement": "growth inhibition", "setting": "[1]", "result": "20% (inactive)"},
      {"measurement": "growth inhibition", "setting": "[2]", "result": "74% (active)"},
      {"measurement": "growth inhibition", "setting": "at 50.0 µM", "result": "72.9% (active)"}
    ]},
    {"smiles": "CN1CC[C@@H](c2ccccc2)[C@@H](O)C1", "values": [
      {"measurement": "growth inhibition", "setting": "[1]", "result": "2% (inactive)"},
      {"measurement": "growth inhibition", "setting": "[2]", "result": "-10% (inactive)"},
      {"measurement": "growth inhibition", "setting": "at 50.0 µM", "result": "49.1% (inactive)"}
    ]},
    {"smiles": "Cc1c(Cl)c(Cl)cc([N+](=O)[O-])c1Cl", "values": [
      {"measurement": "growth inhibition", "setting": "[1]", "result": "-5% (inactive)"},
      {"measurement": "growth inhibition", "setting": "[2]", "result": "15% (inactive)"},
      {"measurement": "growth inhibition", "setting": "at 50.0 µM", "result": "46% (inactive)"}
    ]},
    {"smiles": "BrCN(CBr)c1ccc2c(c1)Cc1cc(Br)ccc1-2", "values": [
      {"measurement": "growth inhibition", "setting": "[1]", "result": "1% (inactive)"},
      {"measurement": "growth inhibition", "setting": "[2]", "result": "1% (inactive)"},
      {"measurement": "growth inhibition", "setting": "at 50.0 µM", "result": "64.8% (inactive)"}
    ]},
    {"smiles": "O=S1(=O)CCc2ccccc2C(Br)C1Br", "note": "(configuration not stated)", "values": [
      {"measurement": "growth inhibition", "setting": "[1]", "result": "15% (inactive)"},
      {"measurement": "growth inhibition", "setting": "[2]", "result": "12% (inactive)"},
      {"measurement": "growth inhibition", "setting": "at 50.0 µM", "result": "99.5% (active)"}
    ]},
    {"smiles": "O=C1c2cccc(NCCNCCO)c2C(=O)c2cccc(NCCNCCO)c21", "values": [
      {"measurement": "growth inhibition", "setting": "[1]", "result": "17% (inactive)"},
      {"measurement": "growth inhibition", "setting": "[2]", "result": "13% (inactive)"},
      {"measurement": "growth inhibition", "setting": "at 50.0 µM", "result": "31% (inactive)"}
    ]},
    {"smiles": "S=c1ncc2c([nH]1)C1c3ccccc3C2c2ccccc21", "values": [
      {"measurement": "growth inhibition", "setting": "[1]", "result": "2% (inactive)"},
      {"measurement": "growth inhibition", "setting": "[2]", "result": "98% (active)"},
      {"measurement": "growth inhibition", "setting": "at 50.0 µM", "result": "90.1% (active)"}
    ]}
  ]
}
